# Laboratory results published in paper PMC9911399, “Two distinct binding modes provide the RNA-binding protein RbFox with extraordinary sequence specificity”.
# Changes are numbered by the printed parent chain; changes in the protein carry UniProt numbers. Over roughly 16,000 sequences, “ka relative to ugcaugu” has its median near 0.0091; the highest 2% begin near 0.032. Only a selection was taken, and the highest values are over-represented in it overall.
# B1: AGAAAUU (DNA:RNA)
# RNA: GGGAGACCGGAAUUCAGAUUGUCCAGAAAUUUUAAAUCCCGUCGUAGCCACCA
# DNA 1: CAATCTGAATTCCGGTCTCCC
# DNA 2: TGGTGGCTACGACGGGATT
# B2: UCAAUAA (DNA:RNA)
# RNA: B1 RNA with A25U, G26C, A29U, U30A, U31A
# DNA 1: CAATCTGAATTCCGGTCTCCC
# DNA 2: TGGTGGCTACGACGGGATT
# B3: ACAGCAG (DNA:RNA)
# RNA: B1 RNA with G26C, A28G, A29C, U30A, U31G
# DNA 1: CAATCTGAATTCCGGTCTCCC
# DNA 2: TGGTGGCTACGACGGGATT
# B4: CUCGUGG (DNA:RNA)
# RNA: GGGAGACCGGAAUUCAGAUUGUCCCUCGUGGUUAAAUCCCGUCGUAGCCACCA
# DNA 1: CAATCTGAATTCCGGTCTCCC
# DNA 2: TGGTGGCTACGACGGGATT
# B5: CUGGGCU (DNA:RNA)
# RNA: B4 RNA with C27G, U29G, G30C, G31U
# DNA 1: CAATCTGAATTCCGGTCTCCC
# DNA 2: TGGTGGCTACGACGGGATT
# B6: GGCUAGU (DNA:RNA)
# RNA: B1 RNA with A25G, A27C, A28U, U30G
# DNA 1: CAATCTGAATTCCGGTCTCCC
# DNA 2: TGGTGGCTACGACGGGATT
# B7: UGGGCUU (DNA:RNA)
# RNA: B1 RNA with A25U, A27G, A28G, A29C
# DNA 1: CAATCTGAATTCCGGTCTCCC
# DNA 2: TGGTGGCTACGACGGGATT
# B8: UGGGGCU (DNA:RNA)
# RNA: B1 RNA with A25U, A27G, A28G, A29G, U30C
# DNA 1: CAATCTGAATTCCGGTCTCCC
# DNA 2: TGGTGGCTACGACGGGATT
# B9: GGGGCGC (DNA:RNA)
# RNA: B4 RNA with C25G, U26G, C27G, U29C, G31C
# DNA 1: CAATCTGAATTCCGGTCTCCC
# DNA 2: TGGTGGCTACGACGGGATT
# B10: CGGCUAG (DNA:RNA)
# RNA: B4 RNA with U26G, C27G, G28C, G30A
# DNA 1: CAATCTGAATTCCGGTCTCCC
# DNA 2: TGGTGGCTACGACGGGATT
# B11: GGGCUAG (DNA:RNA)
# RNA: B4 RNA with C25G, U26G, C27G, G28C, G30A
# DNA 1: CAATCTGAATTCCGGTCTCCC
# DNA 2: TGGTGGCTACGACGGGATT
# B12: GGGGGGC (DNA:RNA)
# RNA: B4 RNA with C25G, U26G, C27G, U29G, G31C
# DNA 1: CAATCTGAATTCCGGTCTCCC
# DNA 2: TGGTGGCTACGACGGGATT
# B13: CGGGCGC (DNA:RNA)
# RNA: B4 RNA with U26G, C27G, U29C, G31C
# DNA 1: CAATCTGAATTCCGGTCTCCC
# DNA 2: TGGTGGCTACGACGGGATT
# B14: GGGCUUG (DNA:RNA)
# RNA: B1 RNA with A25G, A27G, A28C, A29U, U31G
# DNA 1: CAATCTGAATTCCGGTCTCCC
# DNA 2: TGGTGGCTACGACGGGATT
# B15: GGGCGCU (DNA:RNA)
# RNA: B1 RNA with A25G, A27G, A28C, A29G, U30C
# DNA 1: CAATCTGAATTCCGGTCTCCC
# DNA 2: TGGTGGCTACGACGGGATT
# B16: GUCGGGC (DNA:RNA)
# RNA: B4 RNA with C25G, U29G, G31C
# DNA 1: CAATCTGAATTCCGGTCTCCC
# DNA 2: TGGTGGCTACGACGGGATT
# B17: UAGUGAU (DNA:RNA)
# RNA: B1 RNA with A25U, G26A, A27G, A28U, A29G, U30A
# DNA 1: CAATCTGAATTCCGGTCTCCC
# DNA 2: TGGTGGCTACGACGGGATT
# B18: CACUUCG (DNA:RNA)
# RNA: B4 RNA with U26A, G28U, G30C
# DNA 1: CAATCTGAATTCCGGTCTCCC
# DNA 2: TGGTGGCTACGACGGGATT
# B19: GUCUGUU (DNA:RNA)
# RNA: B1 RNA with A25G, G26U, A27C, A28U, A29G
# DNA 1: CAATCTGAATTCCGGTCTCCC
# DNA 2: TGGTGGCTACGACGGGATT
# B20: GGGUUAG (DNA:RNA)
# RNA: B4 RNA with C25G, U26G, C27G, G28U, G30A
# DNA 1: CAATCTGAATTCCGGTCTCCC
# DNA 2: TGGTGGCTACGACGGGATT
# B21: CUGAUGG (DNA:RNA)
# RNA: B4 RNA with C27G, G28A
# DNA 1: CAATCTGAATTCCGGTCTCCC
# DNA 2: TGGTGGCTACGACGGGATT
# B22: AGAACUG (DNA:RNA)
# RNA: B1 RNA with A29C, U31G
# DNA 1: CAATCTGAATTCCGGTCTCCC
# DNA 2: TGGTGGCTACGACGGGATT
# B23: GCAAAGC (DNA:RNA)
# RNA: B1 RNA with A25G, G26C, U30G, U31C
# DNA 1: CAATCTGAATTCCGGTCTCCC
# DNA 2: TGGTGGCTACGACGGGATT
# B24: UUGCGGA (DNA:RNA)
# RNA: B4 RNA with C25U, C27G, G28C, U29G, G31A
# DNA 1: CAATCTGAATTCCGGTCTCCC
# DNA 2: TGGTGGCTACGACGGGATT
# B25: CCGGGCU (DNA:RNA)
# RNA: B4 RNA with U26C, C27G, U29G, G30C, G31U
# DNA 1: CAATCTGAATTCCGGTCTCCC
# DNA 2: TGGTGGCTACGACGGGATT
# B26: CGGGCUU (DNA:RNA)
# RNA: B1 RNA with A25C, A27G, A28G, A29C
# DNA 1: CAATCTGAATTCCGGTCTCCC
# DNA 2: TGGTGGCTACGACGGGATT
# B27: CGGGGCU (DNA:RNA)
# RNA: B1 RNA with A25C, A27G, A28G, A29G, U30C
# DNA 1: CAATCTGAATTCCGGTCTCCC
# DNA 2: TGGTGGCTACGACGGGATT
# B28: GCGGGCU (DNA:RNA)
# RNA: B1 RNA with A25G, G26C, A27G, A28G, A29G, U30C
# DNA 1: CAATCTGAATTCCGGTCTCCC
# DNA 2: TGGTGGCTACGACGGGATT
# B29: GGGGCUU (DNA:RNA)
# RNA: B1 RNA with A25G, A27G, A28G, A29C
# DNA 1: CAATCTGAATTCCGGTCTCCC
# DNA 2: TGGTGGCTACGACGGGATT
# B30: GGCUUUU (DNA:RNA)
# RNA: B1 RNA with A25G, A27C, A28U, A29U
# DNA 1: CAATCTGAATTCCGGTCTCCC
# DNA 2: TGGTGGCTACGACGGGATT
# B31: CGGCUUU (DNA:RNA)
# RNA: B1 RNA with A25C, A27G, A28C, A29U
# DNA 1: CAATCTGAATTCCGGTCTCCC
# DNA 2: TGGTGGCTACGACGGGATT
# B32: GGGCUUU (DNA:RNA)
# RNA: B1 RNA with A25G, A27G, A28C, A29U
# DNA 1: CAATCTGAATTCCGGTCTCCC
# DNA 2: TGGTGGCTACGACGGGATT
# B33: GGGGGCU (DNA:RNA)
# RNA: B1 RNA with A25G, A27G, A28G, A29G, U30C
# DNA 1: CAATCTGAATTCCGGTCTCCC
# DNA 2: TGGTGGCTACGACGGGATT
# Molecular target: T1, RBFOX1 RRM (Homo sapiens, UniProt Q9NWB1 109-208)
# T1 sequence: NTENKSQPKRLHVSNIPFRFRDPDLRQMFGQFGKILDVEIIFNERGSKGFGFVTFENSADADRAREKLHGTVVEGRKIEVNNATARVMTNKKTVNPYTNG
# Assay: EMSA; HiTS-Eq, 1 nM pool, 10 min; buffer printed only for the single-RNA assays: 10 mM Tris pH 7.5, 150 mM NaCl, 3.4 mM EDTA, 0.001% NP-40, 30 C
# Conditions: tags: His6 N-terminal (pET28a); label: 5' 32P
# Outline: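 Relative association constants, normalised to the cognate motif, were derived by comparing read counts of each RNA species with those of the control reaction. The RNA sequenced was the free fraction, separated by 8% native PAGE after a 10 min equilibration in 50 µL of 1 nM 5′-radiolabelled RNA (7 randomized nucleotides) with increasing concentrations of purified wild-type or mutant RbFox RRM.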
row,Binder,binding signal
1,B1,0.00368 KA relative to UGCAUGU
2,B2,0.00079 KA relative to UGCAUGU
3,B3,0.00511 KA relative to UGCAUGU
4,B4,0.00654 KA relative to UGCAUGU
5,B5,0.0227 KA relative to UGCAUGU
6,B6,0.0239 KA relative to UGCAUGU
7,B7,0.0356 KA relative to UGCAUGU
8,B8,0.0267 KA relative to UGCAUGU
9,B9,0.0421 KA relative to UGCAUGU
10,B10,0.02 KA relative to UGCAUGU
11,B11,0.0339 KA relative to UGCAUGU
12,B12,0.0272 KA relative to UGCAUGU
13,B13,0.0268 KA relative to UGCAUGU
14,B14,0.0531 KA relative to UGCAUGU
15,B15,0.0216 KA relative to UGCAUGU
16,B16,0.0126 KA relative to UGCAUGU
17,B17,0.00564 KA relative to UGCAUGU

row,Binder,binding signal
1,B18,0.0103 KA relative to UGCAUGU
2,B19,0.0246 KA relative to UGCAUGU
3,B20,0.0153 KA relative to UGCAUGU
4,B21,0.0123 KA relative to UGCAUGU
5,B22,0.0109 KA relative to UGCAUGU
6,B23,0.0111 KA relative to UGCAUGU
7,B24,0.0101 KA relative to UGCAUGU
8,B25,0.00883 KA relative to UGCAUGU
9,B26,0.0317 KA relative to UGCAUGU
10,B27,0.0294 KA relative to UGCAUGU
11,B28,0.0197 KA relative to UGCAUGU
12,B29,0.033 KA relative to UGCAUGU
13,B30,0.0115 KA relative to UGCAUGU
14,B31,0.0187 KA relative to UGCAUGU
15,B32,0.0244 KA relative to UGCAUGU
16,B33,0.0377 KA relative to UGCAUGU
